# According to PubChem BioAssay (Tox21):
# Values joined by “and” are separate entries in the source; they are usually repeats but may differ in a detail not shown here. Equal values may be shown once. Results filed as inconclusive are left out. Entries that show only a call come without a potency. Active and inactive are the calls of the source. Unless noted, the call rests on the fitted dose curve; in most records, active means well fitted cell-killing curve with a large enough effect in the repeat runs; inconclusive means weak or mixed curves, or effect the other way; inactive means no such curve, though single readings can be large or run the other way.
# Molecular target: Progesterone receptor (Homo sapiens) (UniProt P06401)
# Assay: qHTS assay to identify small molecule antagonists of the progesterone receptor (PR) signaling pathway (AID 1346795; active means well fitted inhibition curve with a large enough effect in the signal ratio in the repeat runs, not every such curve was filed as active; the % refers to the signal ratio)
# Settings: PR-UAS-bla HEK293T, beta-lactamase FRET ratio, 16 h; series mostly up to 92.4 µM; activity change, negative = inhibition: at the top concentration
# Method in brief: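 HEK293T PR-UAS-bla reporter cells in charcoal-stripped serum (2%) received compound after a 6 hr settling period, followed by R5020 agonist at 1 nM final; 16 hr incubation preceded the FRET substrate step and fluorescence measurement.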
# Potency means the concentration at half of the fitted maximal effect.
# Sequence of Progesterone receptor (Homo sapiens) (P06401 whole entry, looked up): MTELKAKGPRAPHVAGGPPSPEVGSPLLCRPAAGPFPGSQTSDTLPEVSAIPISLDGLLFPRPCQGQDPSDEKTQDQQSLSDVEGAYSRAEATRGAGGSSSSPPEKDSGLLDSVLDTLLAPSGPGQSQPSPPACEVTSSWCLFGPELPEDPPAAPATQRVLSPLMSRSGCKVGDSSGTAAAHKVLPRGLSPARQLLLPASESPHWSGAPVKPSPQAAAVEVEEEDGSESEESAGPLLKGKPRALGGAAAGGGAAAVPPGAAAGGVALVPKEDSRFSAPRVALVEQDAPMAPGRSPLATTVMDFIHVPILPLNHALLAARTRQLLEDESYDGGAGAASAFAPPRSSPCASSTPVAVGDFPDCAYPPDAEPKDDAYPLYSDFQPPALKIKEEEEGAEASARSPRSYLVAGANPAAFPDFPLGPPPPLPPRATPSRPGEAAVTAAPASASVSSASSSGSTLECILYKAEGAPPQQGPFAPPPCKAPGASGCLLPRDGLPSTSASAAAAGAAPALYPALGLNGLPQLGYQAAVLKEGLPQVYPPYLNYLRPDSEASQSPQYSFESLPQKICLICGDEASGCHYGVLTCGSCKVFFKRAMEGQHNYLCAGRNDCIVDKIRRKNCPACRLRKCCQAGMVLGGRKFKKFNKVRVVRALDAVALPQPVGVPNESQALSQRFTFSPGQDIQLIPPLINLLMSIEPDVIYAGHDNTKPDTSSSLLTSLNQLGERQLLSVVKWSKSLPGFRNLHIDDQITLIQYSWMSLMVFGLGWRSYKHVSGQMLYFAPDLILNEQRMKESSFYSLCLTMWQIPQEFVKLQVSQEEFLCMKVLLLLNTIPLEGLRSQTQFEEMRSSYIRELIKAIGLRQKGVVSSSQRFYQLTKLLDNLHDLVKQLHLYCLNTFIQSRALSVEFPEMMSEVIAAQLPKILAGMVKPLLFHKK
Structure (SMILES),Potency,"activity change, negative = inhibition"
CCOc1ccc(NC(C)=O)cc1,inactive,
CC(C)C(=O)Nc1ccc([N+](=O)[O-])c(C(F)(F)F)c1,25 µM (active),
NC(=O)c1cccnc1,inactive,
COc1ccc(C(Cl)=C(c2ccc(OC)cc2)c2ccc(OC)cc2)cc1,6.82 µM (active) and 5.45 µM (active) and 4.22 µM (active),
C=C(C)C(=O)OCC(C)O (centres undefined),inactive,
O=CC(=O)c1ccccc1,,6.5% (inactive)
O=c1[nH]cc(F)c(=O)[nH]1,inactive,
NS(=O)(=O)c1cc2c(cc1Cl)NCNS2(=O)=O,inactive,
CN(C)CCOC(C)(c1ccccc1)c1ccccn1 (centres undefined),inactive,
CC(C)NCC(O)c1ccc(O)c(O)c1 (centres undefined),inactive,
Cc1cn([C@H]2C=C[C@@H](CO)O2)c(=O)[nH]c1=O,inactive,
C/C=C/C=C/C(=O)O,inactive,
Nc1c(N=Nc2ccc(-c3ccc(N=Nc4cc(S(=O)(=O)O)c5ccccc5c4N)cc3)cc2)cc(S(=O)(=O)O)c2ccccc12,,-12.7% (inactive)
Nc1c2c(nc3ccccc13)CCCC2,inactive,
O=S1(=O)OC(c2ccc(O)cc2)(c2ccc(O)cc2)c2ccccc21,inactive,
CCCCCCCC(=O)OCC(COC(=O)CCCCCCC)OC(=O)CCCCCCC,inactive,
NS(=O)(=O)O,inactive,
Cc1c(C(=O)O)c(O)cc2c1C(=O)c1c(O)c([C@@H]3O[C@H](CO)[C@@H](O)[C@H](O)[C@H]3O)c(O)c(O)c1C2=O,inactive,
CCCCCCCCCCCCCCCC[N+](C)(C)Cc1ccccc1,,-17.6% [at 42.5 µM] (inactive)
Nc1ccc(S(N)(=O)=O)cc1,inactive,
CN(C)CCOC(c1ccccc1)c1ccccc1,inactive,
CCCCOC(=O)c1ccc(O)cc1,27.6 µM (active) and 27.3 µM (active) and 26.6 µM (active),
NC1CCCCC1,inactive,
CCN(CC)C(=O)c1cccc(C)c1,inactive,
CNNCc1ccc(C(=O)NC(C)C)cc1,inactive,
OC[C@H]1O[C@H](O[C@]2(CCl)O[C@H](CCl)[C@@H](O)[C@@H]2O)[C@H](O)[C@@H](O)[C@H]1Cl,inactive,

# Tested on: not listed separately
# Assay: qHTS assay to identify small molecule antagonists of the progesterone receptor (PR) signaling pathway - cell viability counter screen (AID 1346798); further: nearly all actives have a fitted effect of over 50% in size
# Settings: PR-UAS-bla HEK293T viability, CellTiter-Glo luminescence, 16 h; series mostly up to 92.4 µM; activity change, negative = cytotoxicity: at the top concentration
# Method in brief: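 Same-well multiplex: after 16 hr at 37C with compound and R5020 stimulation, HEK293T cells carrying a UAS-bla reporter received LiveBLAzer substrate (2 hr RT), then CellTiter-Glo (30 min RT) for luminescent viability.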
Structure (SMILES),Potency,"activity change, negative = cytotoxicity"
O=C(O)CC(O)C(=O)O (centres undefined),inactive,
CCOc1ccc(NC(C)=O)cc1,inactive,
CC(C)C(=O)Nc1ccc([N+](=O)[O-])c(C(F)(F)F)c1,inactive,
NC(=O)c1cccnc1,inactive,
COc1ccc(C(Cl)=C(c2ccc(OC)cc2)c2ccc(OC)cc2)cc1,inactive,
C=C(C)C(=O)OCC(C)O (centres undefined),inactive,
O=CC(=O)c1ccccc1,,9.57% (inactive)
NS(=O)(=O)c1cc2c(cc1Cl)NCNS2(=O)=O,inactive,
CN(C)CCOC(C)(c1ccccc1)c1ccccn1 (centres undefined),inactive,
CC(C)NCC(O)c1ccc(O)c(O)c1 (centres undefined),inactive,
Cc1cn([C@H]2C=C[C@@H](CO)O2)c(=O)[nH]c1=O,inactive,
CCc1nc(N)nc(N)c1-c1ccc(Cl)cc1,inactive,
C/C=C/C=C/C(=O)O,inactive,
Nc1c(N=Nc2ccc(-c3ccc(N=Nc4cc(S(=O)(=O)O)c5ccccc5c4N)cc3)cc2)cc(S(=O)(=O)O)c2ccccc12,,1.61% (inactive)
Nc1c2c(nc3ccccc13)CCCC2,inactive,
O=S1(=O)OC(c2ccc(O)cc2)(c2ccc(O)cc2)c2ccccc21,inactive,
CCCCCCCC(=O)OCC(COC(=O)CCCCCCC)OC(=O)CCCCCCC,inactive,
NS(=O)(=O)O,inactive,
Cc1c(C(=O)O)c(O)cc2c1C(=O)c1c(O)c([C@@H]3O[C@H](CO)[C@@H](O)[C@H](O)[C@H]3O)c(O)c(O)c1C2=O,inactive,
CCCCCCCCCCCCCCCC[N+](C)(C)Cc1ccccc1,24.8 µM (active),
CC1(C)O[C@@H]2C[C@H]3[C@@H]4CCC5=CC(=O)C=C[C@]5(C)[C@@]4(F)[C@@H](O)C[C@]3(C)[C@]2(C(=O)CO)O1,inactive,
Nc1ccc(S(N)(=O)=O)cc1,inactive,
CN(C)CCOC(c1ccccc1)c1ccccc1,,-20.4% [at 42.5 µM] (inactive)
CCCCOC(=O)c1ccc(O)cc1,,6.03% [at 42.5 µM] (inactive)
NC1CCCCC1,inactive,
CCN(CC)C(=O)c1cccc(C)c1,inactive,
CNNCc1ccc(C(=O)NC(C)C)cc1,inactive,
OC[C@H]1O[C@H](O[C@]2(CCl)O[C@H](CCl)[C@@H](O)[C@@H]2O)[C@H](O)[C@@H](O)[C@H]1Cl,inactive,
